Key:
[1] = target: Sphingosine kinase 1 (Homo sapiens) (UniProt Q9NYA1); conditions: at 1 µM;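 further: mean SPHK1 inhibition value reported from the GSK PKIS kinase panel screen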
[2] = target: T1, Sphingosine kinase 2 (Homo sapiens) (UniProt Q9NRA0); conditions: at 0.1 µM
T1 sequence (whole entry): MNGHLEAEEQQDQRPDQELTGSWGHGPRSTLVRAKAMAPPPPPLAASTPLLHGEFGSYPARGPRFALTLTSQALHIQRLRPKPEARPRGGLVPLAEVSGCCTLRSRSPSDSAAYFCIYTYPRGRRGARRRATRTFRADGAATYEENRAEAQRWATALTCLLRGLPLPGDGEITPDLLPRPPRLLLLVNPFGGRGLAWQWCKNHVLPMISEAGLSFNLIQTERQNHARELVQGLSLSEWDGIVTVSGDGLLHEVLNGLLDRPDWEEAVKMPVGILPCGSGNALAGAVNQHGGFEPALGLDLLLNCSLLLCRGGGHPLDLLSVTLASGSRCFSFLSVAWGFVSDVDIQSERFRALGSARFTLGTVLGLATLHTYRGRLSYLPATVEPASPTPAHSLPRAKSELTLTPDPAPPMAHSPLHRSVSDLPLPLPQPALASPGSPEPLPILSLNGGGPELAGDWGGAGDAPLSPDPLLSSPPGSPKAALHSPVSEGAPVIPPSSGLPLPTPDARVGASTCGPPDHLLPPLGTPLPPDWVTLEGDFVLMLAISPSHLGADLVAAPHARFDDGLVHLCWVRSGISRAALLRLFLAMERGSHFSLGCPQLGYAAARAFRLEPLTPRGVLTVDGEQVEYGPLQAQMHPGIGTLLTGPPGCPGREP

[3] = target: T1, Sphingosine kinase 2 (Homo sapiens); conditions: at 1 µM
[4] = target: Casein kinase II subunit alpha (Homo sapiens) (UniProt P68400); conditions: at 0.1 µM
[5] = target: Casein kinase II subunit alpha (Homo sapiens) (UniProt P68400); conditions: at 1 µM
[6] = target: T2, Inhibitor of nuclear factor kappa-B kinase subunit alpha (Homo sapiens) (UniProt O15111); conditions: at 0.1 µM
T2 sequence (whole entry): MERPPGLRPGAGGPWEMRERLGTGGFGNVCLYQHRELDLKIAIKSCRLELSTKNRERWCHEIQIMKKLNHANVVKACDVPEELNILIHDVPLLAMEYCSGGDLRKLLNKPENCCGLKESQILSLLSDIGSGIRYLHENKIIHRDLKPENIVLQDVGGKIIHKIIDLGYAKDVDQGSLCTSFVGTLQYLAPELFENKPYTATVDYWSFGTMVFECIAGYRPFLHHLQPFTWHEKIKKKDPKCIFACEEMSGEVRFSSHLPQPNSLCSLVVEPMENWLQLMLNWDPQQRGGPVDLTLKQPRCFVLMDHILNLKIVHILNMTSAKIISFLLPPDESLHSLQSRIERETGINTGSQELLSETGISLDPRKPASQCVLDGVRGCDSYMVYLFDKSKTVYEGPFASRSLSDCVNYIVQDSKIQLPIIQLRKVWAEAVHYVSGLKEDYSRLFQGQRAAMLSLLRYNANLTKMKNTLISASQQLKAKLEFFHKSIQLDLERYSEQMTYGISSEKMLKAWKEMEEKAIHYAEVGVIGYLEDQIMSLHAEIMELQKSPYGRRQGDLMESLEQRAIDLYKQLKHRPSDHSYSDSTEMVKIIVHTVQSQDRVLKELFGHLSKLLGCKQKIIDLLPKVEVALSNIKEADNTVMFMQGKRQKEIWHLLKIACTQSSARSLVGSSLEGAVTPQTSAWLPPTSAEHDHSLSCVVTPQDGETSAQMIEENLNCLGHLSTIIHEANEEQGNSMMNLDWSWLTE

[7] = target: T2, Inhibitor of nuclear factor kappa-B kinase subunit alpha (Homo sapiens); conditions: at 1 µM
[8] = target: T3, Inhibitor of nuclear factor kappa-B kinase subunit beta (Homo sapiens) (UniProt O14920); conditions: at 0.1 µM
T3 sequence (whole entry): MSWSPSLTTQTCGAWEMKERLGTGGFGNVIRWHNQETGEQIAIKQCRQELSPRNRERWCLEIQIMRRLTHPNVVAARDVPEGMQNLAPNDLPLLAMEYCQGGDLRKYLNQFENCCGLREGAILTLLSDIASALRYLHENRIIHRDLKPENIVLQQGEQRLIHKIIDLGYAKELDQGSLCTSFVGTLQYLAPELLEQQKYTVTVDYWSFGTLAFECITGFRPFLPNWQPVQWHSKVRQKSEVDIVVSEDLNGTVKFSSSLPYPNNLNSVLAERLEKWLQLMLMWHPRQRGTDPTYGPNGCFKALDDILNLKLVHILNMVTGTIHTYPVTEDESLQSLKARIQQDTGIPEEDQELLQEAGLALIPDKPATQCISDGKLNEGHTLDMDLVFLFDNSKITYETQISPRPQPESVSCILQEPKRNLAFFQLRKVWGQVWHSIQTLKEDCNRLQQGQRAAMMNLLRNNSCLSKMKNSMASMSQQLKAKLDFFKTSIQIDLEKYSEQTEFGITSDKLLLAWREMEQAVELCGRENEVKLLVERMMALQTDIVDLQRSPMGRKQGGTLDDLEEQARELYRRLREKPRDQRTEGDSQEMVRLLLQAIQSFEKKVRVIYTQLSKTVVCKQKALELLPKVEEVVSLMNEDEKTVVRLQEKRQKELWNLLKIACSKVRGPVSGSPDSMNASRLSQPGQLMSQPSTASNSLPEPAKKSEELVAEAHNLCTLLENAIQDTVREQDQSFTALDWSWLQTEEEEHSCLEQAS

[9] = target: T3, Inhibitor of nuclear factor kappa-B kinase subunit beta (Homo sapiens); conditions: at 1 µM
[10] = target: T4, Inhibitor of nuclear factor kappa-B kinase subunit epsilon (Homo sapiens) (UniProt Q14164); conditions: at 0.1 µM
T4 sequence (whole entry): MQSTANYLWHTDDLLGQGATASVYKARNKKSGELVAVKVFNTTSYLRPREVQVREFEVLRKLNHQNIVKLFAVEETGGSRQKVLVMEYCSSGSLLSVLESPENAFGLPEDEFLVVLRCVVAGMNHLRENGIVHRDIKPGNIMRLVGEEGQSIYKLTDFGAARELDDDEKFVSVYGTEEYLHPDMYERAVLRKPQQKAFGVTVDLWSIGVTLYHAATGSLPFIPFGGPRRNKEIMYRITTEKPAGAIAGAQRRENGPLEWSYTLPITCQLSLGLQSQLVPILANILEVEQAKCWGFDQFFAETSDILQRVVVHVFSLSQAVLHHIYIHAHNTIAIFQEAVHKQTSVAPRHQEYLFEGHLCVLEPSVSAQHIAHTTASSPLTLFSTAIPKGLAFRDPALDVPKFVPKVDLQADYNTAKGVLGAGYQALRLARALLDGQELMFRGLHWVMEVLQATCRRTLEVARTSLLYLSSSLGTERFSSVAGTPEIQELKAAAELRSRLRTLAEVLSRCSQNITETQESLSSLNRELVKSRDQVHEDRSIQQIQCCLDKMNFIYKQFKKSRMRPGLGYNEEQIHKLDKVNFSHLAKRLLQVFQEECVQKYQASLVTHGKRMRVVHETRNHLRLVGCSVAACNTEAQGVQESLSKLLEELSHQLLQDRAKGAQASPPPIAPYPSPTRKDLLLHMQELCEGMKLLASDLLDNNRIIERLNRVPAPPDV

[11] = target: T4, Inhibitor of nuclear factor kappa-B kinase subunit epsilon (Homo sapiens); conditions: at 1 µM
[12] = target: T5, Serine/threonine-protein kinase Nek1 (Homo sapiens) (UniProt Q96PY6); conditions: at 0.1 µM
T5 sequence (whole entry): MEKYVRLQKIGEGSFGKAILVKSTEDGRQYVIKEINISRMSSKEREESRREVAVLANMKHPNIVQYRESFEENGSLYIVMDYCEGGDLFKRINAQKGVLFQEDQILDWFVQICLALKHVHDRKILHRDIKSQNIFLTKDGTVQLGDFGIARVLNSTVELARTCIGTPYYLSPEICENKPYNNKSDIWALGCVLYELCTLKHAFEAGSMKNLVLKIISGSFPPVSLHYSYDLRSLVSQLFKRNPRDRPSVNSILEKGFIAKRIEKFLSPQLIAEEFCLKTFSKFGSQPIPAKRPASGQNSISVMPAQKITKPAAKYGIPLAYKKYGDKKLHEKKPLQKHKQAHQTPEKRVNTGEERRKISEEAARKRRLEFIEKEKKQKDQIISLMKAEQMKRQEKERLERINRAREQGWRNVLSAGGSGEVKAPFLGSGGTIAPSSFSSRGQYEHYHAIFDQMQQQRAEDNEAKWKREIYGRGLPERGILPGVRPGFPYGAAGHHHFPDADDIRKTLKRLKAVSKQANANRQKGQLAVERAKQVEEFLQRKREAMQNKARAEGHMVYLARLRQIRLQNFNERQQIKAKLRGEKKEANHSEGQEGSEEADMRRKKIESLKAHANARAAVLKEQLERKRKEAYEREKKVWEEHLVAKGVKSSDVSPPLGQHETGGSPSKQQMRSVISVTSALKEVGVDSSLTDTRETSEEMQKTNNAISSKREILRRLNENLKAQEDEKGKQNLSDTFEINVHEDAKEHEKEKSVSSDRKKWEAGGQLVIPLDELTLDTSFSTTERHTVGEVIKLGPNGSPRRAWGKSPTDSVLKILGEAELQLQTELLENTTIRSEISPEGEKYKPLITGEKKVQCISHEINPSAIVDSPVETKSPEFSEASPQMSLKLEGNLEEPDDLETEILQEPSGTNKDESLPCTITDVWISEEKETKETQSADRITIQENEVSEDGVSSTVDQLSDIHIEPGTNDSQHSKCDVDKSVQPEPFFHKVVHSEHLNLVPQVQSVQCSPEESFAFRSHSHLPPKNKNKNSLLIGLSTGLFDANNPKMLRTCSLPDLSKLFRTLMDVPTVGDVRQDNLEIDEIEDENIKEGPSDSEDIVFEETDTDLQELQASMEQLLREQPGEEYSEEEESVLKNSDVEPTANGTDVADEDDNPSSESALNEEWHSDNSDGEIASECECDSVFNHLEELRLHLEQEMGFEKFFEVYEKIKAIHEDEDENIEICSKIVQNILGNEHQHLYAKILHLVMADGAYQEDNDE

[13] = target: T5, Serine/threonine-protein kinase Nek1 (Homo sapiens); conditions: at 1 µM
[14] = target: T6, Serine/threonine-protein kinase Nek2 (Homo sapiens) (UniProt P51955); conditions: at 0.1 µM
T6 sequence (whole entry): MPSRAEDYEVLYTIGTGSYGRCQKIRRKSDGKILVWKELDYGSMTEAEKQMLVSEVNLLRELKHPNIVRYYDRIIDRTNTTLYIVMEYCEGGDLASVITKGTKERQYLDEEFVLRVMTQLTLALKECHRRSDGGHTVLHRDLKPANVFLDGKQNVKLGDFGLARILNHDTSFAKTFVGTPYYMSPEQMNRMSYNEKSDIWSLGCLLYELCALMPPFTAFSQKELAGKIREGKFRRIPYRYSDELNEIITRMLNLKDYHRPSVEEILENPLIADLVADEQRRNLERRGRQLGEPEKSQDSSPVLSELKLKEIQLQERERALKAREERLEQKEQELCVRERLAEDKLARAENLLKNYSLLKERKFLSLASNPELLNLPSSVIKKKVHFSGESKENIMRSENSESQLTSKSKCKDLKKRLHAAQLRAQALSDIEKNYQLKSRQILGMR

[15] = target: T6, Serine/threonine-protein kinase Nek2 (Homo sapiens); conditions: at 1 µM
[16] = target: Serine/threonine-protein kinase Nek6 (Homo sapiens) (UniProt Q9HC98); conditions: at 0.1 µM
[17] = target: Serine/threonine-protein kinase Nek6 (Homo sapiens) (UniProt Q9HC98); conditions: at 1 µM
[18] = target: Serine/threonine-protein kinase Nek7 (Homo sapiens) (UniProt Q8TDX7); conditions: at 0.1 µM
[19] = target: Serine/threonine-protein kinase Nek7 (Homo sapiens) (UniProt Q8TDX7); conditions: at 1 µM
[20] = target: T7, Serine/threonine-protein kinase Nek9 (Homo sapiens) (UniProt Q8TD19); conditions: at 0.1 µM;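 further: reported value is the mean percent inhibition of NEK9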
T7 sequence (whole entry): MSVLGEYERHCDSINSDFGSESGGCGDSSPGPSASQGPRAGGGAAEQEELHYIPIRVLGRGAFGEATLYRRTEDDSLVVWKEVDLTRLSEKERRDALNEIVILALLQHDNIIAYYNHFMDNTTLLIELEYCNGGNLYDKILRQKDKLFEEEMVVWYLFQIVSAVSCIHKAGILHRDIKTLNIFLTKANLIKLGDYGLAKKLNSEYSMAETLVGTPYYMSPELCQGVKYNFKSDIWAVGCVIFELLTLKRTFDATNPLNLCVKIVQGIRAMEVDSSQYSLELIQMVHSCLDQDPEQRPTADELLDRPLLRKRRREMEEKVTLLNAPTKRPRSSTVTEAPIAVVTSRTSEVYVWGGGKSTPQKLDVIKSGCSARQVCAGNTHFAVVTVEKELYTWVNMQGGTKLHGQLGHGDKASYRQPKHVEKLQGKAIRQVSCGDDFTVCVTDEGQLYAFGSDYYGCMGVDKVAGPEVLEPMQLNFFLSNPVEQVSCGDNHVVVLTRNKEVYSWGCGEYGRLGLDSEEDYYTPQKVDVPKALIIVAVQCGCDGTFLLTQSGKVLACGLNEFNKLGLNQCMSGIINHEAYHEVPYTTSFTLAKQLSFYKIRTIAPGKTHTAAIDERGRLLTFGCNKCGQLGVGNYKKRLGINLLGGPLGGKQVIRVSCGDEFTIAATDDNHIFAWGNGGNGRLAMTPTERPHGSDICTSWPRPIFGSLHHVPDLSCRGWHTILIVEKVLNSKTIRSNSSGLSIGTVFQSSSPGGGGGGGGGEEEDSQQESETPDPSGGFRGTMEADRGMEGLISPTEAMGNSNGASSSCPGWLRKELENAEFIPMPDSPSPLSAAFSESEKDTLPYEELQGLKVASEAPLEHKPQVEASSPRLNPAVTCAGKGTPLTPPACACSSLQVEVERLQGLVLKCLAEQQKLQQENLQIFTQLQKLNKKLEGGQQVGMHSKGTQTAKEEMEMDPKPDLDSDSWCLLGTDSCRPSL

Chain of Serine/threonine-protein kinase Nek7 (Homo sapiens) (Q8TDX7 whole entry, looked up): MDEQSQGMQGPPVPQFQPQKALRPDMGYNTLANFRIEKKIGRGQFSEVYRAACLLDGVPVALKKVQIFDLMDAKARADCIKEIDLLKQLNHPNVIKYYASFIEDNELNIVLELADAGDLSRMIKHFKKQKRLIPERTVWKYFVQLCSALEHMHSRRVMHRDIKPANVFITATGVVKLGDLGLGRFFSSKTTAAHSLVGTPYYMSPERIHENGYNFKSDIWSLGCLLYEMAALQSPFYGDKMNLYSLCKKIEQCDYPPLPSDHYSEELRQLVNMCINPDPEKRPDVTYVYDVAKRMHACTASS
Chain of Casein kinase II subunit alpha (Homo sapiens) (P68400 whole entry, looked up): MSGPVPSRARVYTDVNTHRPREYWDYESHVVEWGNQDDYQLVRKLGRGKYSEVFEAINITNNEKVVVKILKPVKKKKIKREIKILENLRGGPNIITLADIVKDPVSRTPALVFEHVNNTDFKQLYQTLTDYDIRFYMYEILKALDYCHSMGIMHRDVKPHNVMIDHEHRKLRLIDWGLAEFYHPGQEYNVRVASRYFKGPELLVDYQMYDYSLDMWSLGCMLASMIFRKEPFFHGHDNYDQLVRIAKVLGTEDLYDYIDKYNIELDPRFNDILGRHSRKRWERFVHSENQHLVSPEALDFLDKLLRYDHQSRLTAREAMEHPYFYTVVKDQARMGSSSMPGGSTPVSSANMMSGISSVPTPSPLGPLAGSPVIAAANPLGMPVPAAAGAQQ
Chain of Serine/threonine-protein kinase Nek6 (Homo sapiens) (Q9HC98 whole entry): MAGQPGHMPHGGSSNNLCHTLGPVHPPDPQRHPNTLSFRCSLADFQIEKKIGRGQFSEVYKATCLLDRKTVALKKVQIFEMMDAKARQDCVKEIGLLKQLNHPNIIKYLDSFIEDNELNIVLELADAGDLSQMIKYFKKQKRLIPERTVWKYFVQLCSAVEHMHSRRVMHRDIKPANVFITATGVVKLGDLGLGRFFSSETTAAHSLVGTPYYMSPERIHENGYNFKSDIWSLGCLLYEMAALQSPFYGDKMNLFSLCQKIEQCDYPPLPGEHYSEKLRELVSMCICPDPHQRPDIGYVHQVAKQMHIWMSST
Chain of Sphingosine kinase 1 (Homo sapiens) (Q9NYA1 whole entry): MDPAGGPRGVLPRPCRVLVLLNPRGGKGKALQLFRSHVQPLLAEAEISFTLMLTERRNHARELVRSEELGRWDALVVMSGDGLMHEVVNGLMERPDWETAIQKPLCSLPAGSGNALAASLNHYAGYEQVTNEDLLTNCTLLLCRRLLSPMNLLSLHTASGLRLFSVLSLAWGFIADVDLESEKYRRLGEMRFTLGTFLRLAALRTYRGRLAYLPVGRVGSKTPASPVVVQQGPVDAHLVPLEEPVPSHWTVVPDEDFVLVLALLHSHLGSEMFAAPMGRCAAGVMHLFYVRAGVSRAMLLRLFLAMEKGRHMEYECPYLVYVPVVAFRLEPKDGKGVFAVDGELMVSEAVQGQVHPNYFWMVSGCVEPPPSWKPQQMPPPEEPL

Cc1ccc(NC(=O)c2ccnc(N3CCCC3)c2)cc1-c1ccc(C(=O)NCC2CC2)cc1
inhibition [1]: 0.63%
inhibition [2]: 0.74%
inhibition [3]: -0.47%
inhibition [4]: 7.04%
inhibition [5]: 4.49%
inhibition [6]: 0.55%
inhibition [7]: 0.16%
inhibition [8]: 9.14%
inhibition [9]: 9.33%
inhibition [10]: 5.82%
inhibition [11]: 5.3%
inhibition [12]: 2.74%
inhibition [13]: 2.36%
inhibition [14]: 5.44%
inhibition [15]: 5.04%
inhibition [16]: 1.43%
inhibition [17]: 0.15%
inhibition [18]: 6.37%
inhibition [19]: 4.61%
inhibition [20]: 5.79%

COc1cc2ncn(-c3cc(OCc4ccccc4Cl)c(C(N)=O)s3)c2cc1OC
inhibition [1]: -2.81%
inhibition [2]: 5.21%
inhibition [3]: -4.96%
inhibition [4]: 2.2%
inhibition [5]: 9.54%
inhibition [6]: -1.84%
inhibition [7]: 5.14%
inhibition [8]: 1.96%
inhibition [9]: 1.01%
inhibition [10]: 0.65%
inhibition [11]: 2.71%
inhibition [12]: 3.45%
inhibition [13]: 15.5%
inhibition [14]: 3.49%
inhibition [15]: 37.3%
inhibition [16]: 1.95%
inhibition [17]: -3.5%
inhibition [18]: 4.31%
inhibition [19]: 1.21%
inhibition [20]: 9.22%

From ChEMBL document CHEMBL1961873, “Compounds: GSK PKIS; Assays: Nanosyn kinase panel” (2012)
